Laboratory results as given in PubChem BioAssay AID2315 (National Center for Advancing Translational Sciences (NCATS), 2010).
Hit rate of the full screen: of about 290,000 compounds, about 27,000 (9.3%) were called active. Cut-off read from the data, not from the text of the source: active = inhibition mostly above about 28% (no sharp cut-off); inactive = mostly below about 43%. For the sample, actives were picked, then their nearest neighbours and some compounds at random.

assay: A qHTS for Small Molecule Inhibitors of Shiga Toxin; settings: Vero cells, Shiga toxin protein synthesis inhibition reporter; at 38.7 µM, stronger effect = higher value; note: 0% is about no effect

Row | SMILES | inhibition
1 | CCCC(=O)Nc1nc2ccc(NC(=O)c3c(F)c(F)c(OC)c(F)c3F)cc2s1 | -15.8% (inactive)
2 | Cc1ccc(NC(=O)c2ccc(CSc3ncnc4nc[nH]c34)cc2)c(C)c1 | 39% (inactive)
3 | CCNc1nc(NCC)nc(N/N=C/c2ccc(O)c(OC)c2)n1 | -4.76% (inactive)
4 | COc1ccccc1CCNC(=O)c1cnccn1 | 10.7% (inactive)
5 | CCc1ccc(NC(=O)CS(=O)CC(=O)N2CCN(c3ccccc3F)CC2)cc1 (stereo unspecified) | 9.39% (inactive)
6 | CC(=O)Nc1ccn(Cc2c(F)cccc2Cl)n1 | 64.3% (active)
7 | CCOc1cc(CN2CCCC(CO)(Cc3ccc(F)cc3F)C2)ccc1OC (stereo unspecified) | 1.36% (inactive)
8 | CC(C)(C)C1CCC(=NNC(=O)c2ccc(Br)o2)CC1 (stereo unspecified) | 50.9% (active)
9 | O=C1CC(c2ccccc2)=NN1c1ccc([N+](=O)[O-])cc1 | 55% (active)
10 | CC(C)(C)NC(=O)CN(Cc1cccs1)C(=O)CNS(=O)(=O)c1ccccc1 | 41.4% (inactive)
11 | COc1cc(C(=O)NCC2(c3ccccc3)CCCC2)ccc1OC(C)C | 4.68% (inactive)
12 | COc1ccc(NC(=O)N2CCCC2C(=O)NCc2ccccc2Cl)cc1 (stereo unspecified) | -3.06% (inactive)
13 | Cc1nc(C(=O)NCc2ccccc2)sc1C1(C)CC(c2cccnc2)=NO1 (stereo unspecified) | -4.88% (inactive)
14 | Cc1ccccc1NC(=O)c1cc(S(=O)(=O)Nc2cccc(C(=O)O)c2)ccc1Cl | 24.3% (inactive)
15 | CCOc1ccc(NC(=O)C/C(C)=N/NC(=O)Cc2cccs2)cc1 | 2.74% (inactive)
16 | CC(C)(CNC(=O)Cc1ccc(Cl)cc1Cl)N1CCOCC1 | 2.65% (inactive)
17 | CCCCN(CCCC)CCCNC(=O)CN1C(=O)COc2ccc(S(=O)(=O)N3CCC(C)CC3)cc21 | -6.42% (inactive)
18 | COc1cccc(CNC(=O)C2CCCN(c3ncnc4c3nc3n4CCCCC3)C2)c1 (stereo unspecified) | -3.2% (inactive)
19 | CCc1nnc(NC(=O)CCCSc2nc3ccccc3[nH]2)s1 | 13.8% (inactive)
20 | O=C(NNC(=O)c1cc2c(s1)CCCC2)c1ccccc1 | 110% (active)
21 | COc1ccc(-c2noc(COc3ccc(Cl)c(C)c3)n2)cc1 | 25.5% (active)
22 | C[C@H](C(=O)CC(=O)OC(C)(C)C)[C@H](O)c1ccc(C(F)(F)F)cc1 | 1.74% (inactive)
23 | Cc1ccc(N(CC(=O)NCC2CCCO2)C(=O)CNS(=O)(=O)c2ccc(Cl)cc2)cc1 (stereo unspecified) | -7.51% (inactive)
24 | Cc1c(OC(C)C(=O)N[C@@H](Cc2ccccc2)C(=O)O)ccc2c3c(c(=O)oc12)CCCC3 (stereo partly specified) | -5.08% (inactive)
25 | COc1ccccc1N1CCN(C(=O)c2ccc(NC3=NC4CS(=O)(=O)CC4S3)cc2)CC1 (stereo unspecified) | -1.81% (inactive)
26 | Cc1ccc2c(c1)N(CC(=O)N1CCOCC1)C(=O)CO2 | -3.54% (inactive)
